Measurements taken from PubChem BioAssay (NCATS).
Where “and” joins values, the source holds several entries; their conditions need not be identical. Equal entries are not always repeated. Results filed as inconclusive are left out. Calls of active or inactive are those of the source. Unless noted, the call rests on the fitted dose curve; in most records, active means well fitted curve in the direction sought with a large enough effect; inconclusive means small, poorly fitted or top-dose-only effect, or another doubt; inactive means no such curve, though single readings can be large; an effect the other way counts as inactive or inconclusive.

What was measured:
[1] = Cell Viability - LYMP2-021 (AID 974);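 further: compound exposure lasts 24 hours at 37 °C; on the % scale 0 is the no-effect control and ±100 the full control effect; nearly all actives have a fitted effect of over 55% in size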
How it was run: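 In qHTS format, compounds are tested against 2500 lymphoblastoid cells per well for 24 h; viable cell number is inferred from ATP-driven luciferase light, and Hill-equation fitting yields AC50 values.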

[2] = Cell Viability - LYMP2-023 (AID 975);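 further: cellular ATP measured by luciferase luminescence as viability proxy; plate controls were DMSO only for no effect and 92 µM tetraoctylammonium bromide control for full effect; nearly all actives have a fitted effect of over 55% in size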
How it was run: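 In this qHTS, ATP-based luciferase luminescence (CellTiter-Glo) is quantified in human lymphoblastoid cells after 24 hr compound treatment at 37 C; tetraoctylammonium bromide serves as positive control. Concentration-response curves are Hill-fitted to give AC50.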

[3] = Cell Viability - LYMP2-025 (AID 976);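 further: plate controls were DMSO only for no effect and tetraoctylammonium bromide control for full effect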
How it was run: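 Luminescent ATP readout after 24 hr treatment of a human lymphoblastoid line (LYMP2-025, 2500 cells/well, 37 C). Reagent developed 30 min at room temperature; AC50 fitted with the Hill equation.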

[4] = Cell Viability - LYMP2-002 (AID 977);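 further: compound exposure lasted 24 h at 37 °C; plate controls were DMSO only for no effect and 92 µM tetraoctylammonium bromide for full effect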
How it was run: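 Human lymphoblastoid cells, 2500/well, complete medium; 5 h 37 C settle; compound 24 h 37 C; CellTiter-Glo, 30 min RT; luminescence. Decrease in ATP = cytotoxicity; AC50 via Hill equation.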

[5] = Cell Viability - LYMP2-006 (AID 978); further: on the % scale 0 is the no-effect control and ±100 the full control effect; nearly all actives have a fitted effect of over 60% in size
How it was run: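 Human lymphoblastoid cells, 2500 per well, were preincubated 5 hr at 37 C, then exposed to compounds for 24 hr at 37 C in complete medium. Viability was read as intracellular ATP by CellTiter-Glo luminescence; AC50 from Hill-equation fits of qHTS concentration-response data.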

[6] = Cell Viability - LYMP2-007 (AID 979);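 further: cells exposed to compound for 24 h before reading; nearly all actives have a fitted effect of over 60% in size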; further: potency means the concentration at half of the fitted maximal effect
How it was run: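 Measured via luciferase-based ATP quantitation: lymphoblastoid cells, 24 hr compound exposure at 37 C, AC50 from Hill fits.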

[7] = Cell Viability - LYMP2-008 (AID 980); further: on the % scale 0 is the no-effect control and ±100 the full control effect; nearly all actives have a fitted effect of over 60% in size
How it was run: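 Measured: ATP-dependent luminescence, proportional to viable cell number, in human lymphoblastoid cells treated 24 hr with compound in complete culture medium. Values are AC50s from Hill-equation modelling of qHTS titrations.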

[8] = Cell Viability - LYMP2-010 (AID 981); further: nearly all actives have a fitted effect of over 55% in size; further: potency means the concentration at half of the fitted maximal effect
How it was run: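 This 24 hr viability screen uses LYMP2-010 lymphoblastoid cells, quantifies ATP via luciferase luminescence, and derives AC50 from Hill fits of qHTS concentration-response data.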

[9] = Cell Viability - LYMP2-014 (AID 983);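 further: plate controls were DMSO only for no effect and 92 µM tetraoctylammonium bromide for full effect; nearly all actives have a fitted effect of over 50% in size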
How it was run: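 Quantitative HTS in lymphoblastoid cells: 24 hr compound exposure, then CellTiter-Glo ATP luminescence. Positive control was tetraoctylammonium bromide, 6.4pM to 92 uM.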

[10] = Cell Viability - LYMP2-016 (AID 984); further: on the % scale 0 is the no-effect control and ±100 the full control effect; nearly all actives have a fitted effect of over 55% in size
How it was run: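 Human lymphoblastoid cells (LYMP2-016), 2500/well in complete medium, preincubated 5 hr at 37 C, then compound-treated 24 hr at 37 C. Intracellular ATP read by CellTiter-Glo luminescence after 30 min at room temperature; AC50 from Hill-equation concentration-response fits.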

[11] = Cell Viability - LYMP2-020 (AID 986)
How it was run: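 Cells at 2500 per well receive a 24 hr compound exposure at 37 C. Viability is measured as ATP-dependent luciferase luminescence, with AC50 modeled from qHTS concentration-response curves.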

[12] = Cell Viability - LYMP2-022 (AID 987); further: nearly all actives have a fitted effect of over 55% in size; further: potency means the concentration at half of the fitted maximal effect
How it was run: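 In this qHTS cytotoxicity screen, compound titrations were incubated 24 hr at 37 C with human lymphoblastoid cells in complete medium. Luciferase-based ATP luminescence provided the viability signal.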

[13] = Cell Viability - LYMP2-024 (AID 988);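 further: plate controls were DMSO only for no effect and 92 µM tetraoctylammonium bromide for full effect; nearly all actives have a fitted effect of over 60% in size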
How it was run: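 Cells at 2500 per well received compound for 24 hr after a 5 hr settling period. Viability was scored by CellTiter-Glo luminescence, with AC50 from Hill fits.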

[14] = Cell Viability - LYMP1-002 - Assay at 24 hr (AID 993); further: on the % scale 0 is the no-effect control and ±100 the full control effect
How it was run: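 Viability was judged from intracellular ATP using a luciferase read-out, following a 24-hour compound incubation at 37 C of lymphoblastoid cells seeded at 2500 per well. Concentration-response data were fitted to the Hill equation for AC50.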

[15] = Cell Viability - LYMP1-002 - Assay at 40 hr (AID 994); further: nearly all actives have a fitted effect of over 60% in size; further: potency means the concentration at half of the fitted maximal effect
How it was run: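 Concentration-dependent ATP loss after 40 hr treatment at 37 C defined toxicity; AC50 values were obtained by fitting the standard Hill equation.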

[16] = qHTS Assay for Lipid Storage Modulators (AID 1519; calls by dose curve; on activity change, negative = inhibition: on the % scale 0 is the no-effect control and ±100 the full control effect); details: Drosophila S3 cells, BODIPY lipid droplet/cell ratio, laser cytometry, cells loaded with oleic acid
How it was run: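 Cells seeded at 5,000 per well were treated with compounds over a concentration series and loaded with oleic acid (400 uM, as added). Lipid droplet fluorescence (488 nm excitation, 500-530 nm channel) was read by laser-scanning cytometry and normalized to 20 uM Triacsin C.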

[17] = target: Alpha-galactosidase A (Homo sapiens) (UniProt P06280); assay: Counterscreen for Glucocerebrosidase Inhibitors: qHTS Assay for Human alpha-Galactosidase at pH 4.5 (AID 992); further: 0% is about no effect
How it was run: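 Fluorogenic 4-MU alpha-D-galactoside (80 uM) hydrolysis, 2 nM enzyme, pH 4.5 citrate buffer + 0.005% Tween-20; 20 min RT; NaOH/glycine pH 10 stop; Ex365/Em440. Compounds titrated 0.7 nM–77 uM; Hill-equation AC50.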

[18] = target: alpha-glucosidase (Oryza sativa, rice) (UniProt Q653V4); assay: Counterscreen for Glucocerebrosidase Inhibitors: qHTS Assay for Rice alpha-Glucosidase at pH 5.0 (AID 997);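 further: 0% = full activity with enzyme and -100% = basal without enzyme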
How it was run: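 Endpoint fluorogenic assay at pH 5.0: compounds (0.7 nM to 77 uM) titrated against 4 nM rice enzyme and 400 uM 4-MU-alpha-glucoside for 20 min at room temperature; NaOH/glycine stop, read ex 365/em 440 nm, Hill-fitted AC50.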

[19] = target: DNA repair nuclease/redox regulator APEX1 (Homo sapiens) (UniProt P27695); assay: qHTS Validation Assay for Inhibitors of the Human Apurinic/apyrimidinic Endonuclease 1 (APE1) (AID 1705;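 further: TAMRA fluorescence gain over two minutes as APE1 cuts a quenched THF abasic duplex; on the % scale 0 is the no-effect control and ±100 the full control effect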)
How it was run: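 Human APE1 was preincubated with compound for 15 min at room temperature, then 50 nM (final) THF-abasic double-stranded DNA substrate bearing 5'-TAMRA and 3'-BHQ-2 was added. Incision-driven fluorescence rise (ex 525/em 598 nm) was read kinetically.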

[20] = measured here: cell count channel max response
[21] = measured here: lipid channel max response

Alpha-galactosidase A (Homo sapiens), sequence (P06280 whole entry, looked up): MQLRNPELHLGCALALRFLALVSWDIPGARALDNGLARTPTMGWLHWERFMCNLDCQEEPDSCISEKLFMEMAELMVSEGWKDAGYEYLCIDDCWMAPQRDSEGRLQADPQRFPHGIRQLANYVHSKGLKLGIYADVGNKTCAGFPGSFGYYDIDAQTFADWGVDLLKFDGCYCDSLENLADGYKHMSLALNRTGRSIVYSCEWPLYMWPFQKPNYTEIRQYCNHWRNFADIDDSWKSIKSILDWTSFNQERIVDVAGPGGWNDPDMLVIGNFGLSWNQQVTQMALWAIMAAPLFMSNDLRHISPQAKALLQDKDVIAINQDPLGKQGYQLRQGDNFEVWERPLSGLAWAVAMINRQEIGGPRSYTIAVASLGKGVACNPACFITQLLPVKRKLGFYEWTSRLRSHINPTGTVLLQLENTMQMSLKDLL
DNA repair nuclease/redox regulator APEX1 (Homo sapiens), sequence (P27695 whole entry, looked up): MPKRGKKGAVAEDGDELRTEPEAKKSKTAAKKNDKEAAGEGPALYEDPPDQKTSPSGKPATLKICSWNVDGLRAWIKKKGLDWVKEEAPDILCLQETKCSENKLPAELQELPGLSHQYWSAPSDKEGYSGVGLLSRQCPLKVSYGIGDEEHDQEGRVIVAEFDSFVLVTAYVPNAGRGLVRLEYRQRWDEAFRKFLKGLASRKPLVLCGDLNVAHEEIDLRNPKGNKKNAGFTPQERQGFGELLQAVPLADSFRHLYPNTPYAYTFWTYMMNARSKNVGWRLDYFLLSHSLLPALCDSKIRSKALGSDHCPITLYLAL

Cc1ccnc2c1NC(=O)c1cccnc1N2C1CC1
inactive: Potency [1] | Potency [2] | Potency [3] | Potency [4] | Potency [5] | Potency [6] | Potency [7] | Potency [8] | Potency [9] | Potency [10] | Potency [11] | Potency [12] | Potency [13] | Potency [14] | Potency [15]

C[C@]12C=CC(=O)C=C1CC[C@@H]1[C@@H]2C(=O)C[C@@]2(C)[C@H]1CC[C@]2(O)C(=O)CO
inactive: Potency [1] | Potency [2] | Potency [3] | Potency [4] | Potency [5] | Potency [6] | Potency [7] | Potency [8] | Potency [9] | Potency [10] | Potency [11] | Potency [12] | Potency [13] | Potency [14] | Potency [15]

O=C(O)c1cccnc1
-11.4% and 15.3%: max response [16, 20]
-16.2% and 21.7%: max response [16, 21]
inactive: activity change, negative = inhibition ([16]; at 25.7 µM (top of the series)) -4.1% | activity change, negative = inhibition ([16]; at 57.5 µM (top of the series)) 5.73%

Cc1noc(NS(=O)(=O)c2ccc(N)cc2)c1C
inactive: Potency [1] | Potency [2] | Potency [3] | Potency [4] | Potency [5] | Potency [6] | Potency [7] | Potency [8] | Potency [9] | Potency [10] | Potency [11] | Potency [12] | Potency [13] | Potency [14] | Potency [15]

CCc1cc(C(N)=S)ccn1
inactive: Potency [1] | Potency [2] | Potency [3] | Potency [4] | Potency [5] | Potency [6] | Potency [7] | Potency [8] | Potency [9] | Potency [10] | Potency [11] | Potency [12] | Potency [13] | Potency [14] | Potency [15] | activity change, negative = inhibition ([16]; at 25.7 µM (top of the series)) -2.71% | activity change, negative = inhibition ([16]; at 57.5 µM (top of the series)) 6.15%
-12.5% and 21.6%: max response [16, 21]
-9.37% and 8.92%: max response [16, 20]

CC(C)(Sc1cc(C(C)(C)C)c(O)c(C(C)(C)C)c1)Sc1cc(C(C)(C)C)c(O)c(C(C)(C)C)c1
1.97% and 25.1%: max response [16, 21]
2.96% and 13.3%: max response [16, 20]
inactive: activity change, negative = inhibition ([16]; at 25.7 µM (top of the series)) -2.44% | activity change, negative = inhibition ([16]; at 57.5 µM (top of the series)) 6.58%

Cc1ncc([N+](=O)[O-])n1CCO
17.2%: max response [16, 20]
27.3%: max response [16, 21]
inactive: Potency [1] | Potency [2] | Potency [3] | Potency [4] | Potency [5] | Potency [6] | Potency [7] | Potency [8] | Potency [9] | Potency [10] | Potency [11] | Potency [12] | Potency [13] | Potency [14] | Potency [15] | activity change, negative = inhibition ([16]; at 57.5 µM (top of the series)) 8.03%

N=C(N)c1ccc(OCCCCCOc2ccc(C(=N)N)cc2)cc1
active: Potency [6] 39.8 µM | Potency [8] 39.8 µM | Potency [12] 39.8 µM | Potency [15] 50.1 µM
inactive: Potency [2] | Potency [3]

CC(C)(C)NC(=O)[C@H]1CC[C@H]2[C@@H]3CC[C@H]4NC(=O)C=C[C@]4(C)[C@H]3CC[C@]12C
-43.7%: max response [16, 20]
-42.5%: max response [16, 21]
inactive: outcome [17] | outcome [18] | activity change, negative = inhibition ([16]; at 57.5 µM (top of the series)) -0.33% | outcome [19]

N[C@@H](Cc1ccc(O)c(O)c1)C(=O)O
-4.9%: max response [16, 21]
-2.41%: max response [16, 20]
inactive: outcome [17] | outcome [18] | activity change, negative = inhibition ([16]; at 25.7 µM (top of the series)) -1.67%

Cc1nnc(NS(=O)(=O)c2ccc(N)cc2)s1
inactive: Potency [1] | Potency [2] | Potency [3] | Potency [4] | Potency [5] | Potency [6] | Potency [7] | Potency [8] | Potency [9] | Potency [10] | Potency [11] | Potency [12] | Potency [13] | Potency [14] | Potency [15]

CCn1cc(C(=O)O)c(=O)c2cc(F)c(N3CCNCC3)nc21
inactive: activity change, negative = inhibition ([16]; at 25.7 µM (top of the series)) 0.491% | activity change, negative = inhibition ([16]; at 57.5 µM (top of the series)) 8.65%
9.91% and 14.4%: max response [16, 20]
12.7% and 27.2%: max response [16, 21]

COc1cc(NS(=O)(=O)c2ccc(N)cc2)nc(OC)n1
inactive: activity change, negative = inhibition ([16]; at 25.7 µM (top of the series)) -1.42% | activity change, negative = inhibition ([16]; at 57.5 µM (top of the series)) 14.8%
-12.8% and 25.1%: max response [16, 21]
-11.2% and 9.08%: max response [16, 20]

CC[C@H](C)C(=O)O[C@H]1C[C@@H](C)C=C2C=C[C@H](C)[C@H](CC[C@@H]3C[C@@H](O)CC(=O)O3)[C@H]21
inactive: Potency [1] | Potency [2] | Potency [3] | Potency [4] | Potency [6] | Potency [7] | Potency [9] | Potency [10] | Potency [12] | Potency [13] | Potency [14]

CC1=NN(c2ccccc2)C(=O)C1
inactive: Potency [1] | Potency [2] | Potency [3] | Potency [4] | Potency [5] | Potency [6] | Potency [7] | Potency [8] | Potency [9] | Potency [10] | Potency [11] | Potency [12] | Potency [13] | Potency [14] | Potency [15] | activity change, negative = inhibition ([16]; at 57.5 µM (top of the series)) 5.32%
16.1%: max response [16, 20]
20.6%: max response [16, 21]
